Screens deposited in PubChem by Johns Hopkins Ion Channel Center.
This is a sample that favours compounds with a hit; in the whole collection about 1.6% have one here.
KCNQ2 pot = KCNQ2 (rat) channel potentiation; O88943; CHO-K1 KCNQ2, FluxOR thallium flux fluorescence; active compounds read high; B-score at 10 µM; actives 0.54% (n = 310,000); AID 2239;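 active means fluorescence ratio B-score at least 3 SD of library B-scores, with initial fluorescence B-score within 3 of them, cut at about 5.3 in these data; same plate scores as AID 2156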;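 further: B-score of peak minus minimum over baseline fluorescence ratio after K+ and Tl+ stimulus; positive B-score means potentiation of KCNQ2 with more thallium influx and brighter signal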
KCNQ2 block = inhibitors of rat KCNQ2 potassium channel | B-score at 10 µM | O88943 | actives 1.1% (n = 310,000) | CHO-K1 KCNQ2, FluxOR thallium flux, 20 min; active compounds read low;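 active means fluorescence ratio B-score at most minus 3 library SDs, with starting brightness B-score within 2 library SDs, cut at about -5.5 in these data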
Kir21 confirm = confirmation of mouse Kir2.1 potassium channel inhibitors | shares compounds with KCNQ2 pot | Kir2.1-expressing cells, FluxOR thallium flux fluorescence; active compounds read low | Tl flux remaining, % of negative control (active compounds read low), % at 10 µM | actives 41% (n = 2,300) | AID 2032;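 active means Primary-screen hit whose thallium flux fell at least 3 control SD below untreated wells in both duplicates, with normal baseline fluorescence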;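 further: 0% = blank wells without stimulus and 100% = stimulated no-compound controls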
HEK293 Tl flux = counter-screen for Kir2.1 inhibitors: effect in parental HEK293 cells. shares compounds with KCNQ2 pot. FluxOR thallium flux fluorescence; 0% = unstimulated blank wells. FluxOR signal as % of negative control (100 = no effect), % at 10 µM. actives 19% (n = 2,300). AID 2105;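 active means dye signal at least 3 control SD above or below untreated wells in both duplicates, raw fluorescence within 3, either direction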;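 further: percent is based on the flux ratio of peak minus minimum fluorescence over baseline F0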
CHO-K1 Tl ctr = parental CHO-K1 activity in KCNQ2 potentiator counter-screen; actives 43% (n = 1,200); parental CHO-K1 cells, FluxOR thallium flux fluorescence; zero = vehicle mean+3SD, 100% = vehicle-minus-blank window; activity increase over 3SD of controls, % at 10 µM; AID 2282; shares compounds with KCNQ2 pot;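 active means signal rise of at least 3 SD above the untreated control mean, in both duplicate wells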;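 further: counter screen of KCNQ2 potentiator hits so any rise reflects channel-independent effects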
KCNQ1 pot spec = tests whether KCNQ2 potentiators also act on human KCNQ1. shares compounds with KCNQ2 pot. CHO KCNQ1 stable, FluxOR thallium flux fluorescence; beyond 3SD, as % of vehicle-control signal. activation over 3SD threshold, % at 10 µM. actives 28% (n = 1,200). AID 2283;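 active means fluorescence ratio rise of at least 3 SD of vehicle wells above their mean, in both replicate wells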;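 further: 0% = vehicle mean plus 3 SD and 100% = vehicle minus unstimulated blank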
KCNQ2 pot conf = rat KCNQ2 channel potentiator confirmation; AID 2287; CHO-KCNQ2 cells, FluxOR thallium flux fluorescence; potentiation, less the hit threshold, % at 10 µM; actives 68% (n = 1,200); shares compounds with KCNQ2 pot;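 active means fluorescence ratio rising 3 SD or more over the vehicle control mean in both replicates, plus primary screen hit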;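 further: peak minus minimum thallium fluorescence divided by baseline after K/Tl stimulus; 0% = vehicle mean plus 3 SD and 100% = vehicle minus unstimulated blank difference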
Kir2-1 sel = tests whether KCNQ2 potentiators also affect mouse Kir2.1; HEK293 Kir2.1, FluxOR thallium flux fluorescence; AID 2345; actives 2% (n = 1,200); shares compounds with KCNQ2 pot; activity over 3SD threshold, % at 10 µM;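 active means fluorescence ratio rise of at least 3 SD above the vehicle-control mean, seen in both replicates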;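 further: 0% = vehicle mean plus 3 SD and 100% = vehicle minus no-stimulus blank window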
KCNQ2 W236L pot = rat KCNQ2 W236L mutant potentiation by KCNQ2 potentiators; shares compounds with KCNQ2 pot; CHO KCNQ2-W236L, automated patch clamp current; current increase over 3SD of negative controls (%), active compounds read high, % at 25 µM; actives 10% (n = 940); AID 2558;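 active means current increase at least 3 SD of the untreated controls above them in both duplicate recordings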
The depositor's hits bear a star; i = inactive; . = no result shown.

SMILES	KCNQ2 pot	KCNQ2 block	Kir21 confirm	HEK293 Tl flux	others
COC(=O)C1CCN(S(=O)(=O)CCNC(=O)c2ccc(F)cc2)CC1	0.66	i	.	.
CC1CCCN(C(=O)COC(=O)C2CCN(S(=O)(=O)c3ccc4c(c3)OCCO4)CC2)C1 (centres undefined)	.	i	.	.
O=[N+]([O-])c1c(Nc2cccc(O)c2)cc(Cl)c2nonc12	-15.8	-15.8*	i	i
CSCCC(NC(=O)COc1ccccc1)C(=O)OC(C)C(=O)Nc1ccccc1C (centres undefined)	0.66	i	.	.
CCCCCCCCCCOC(=O)Cn1c(COc2ccccc2OC)[n+](C)c2ccccc21	.	i	i	i
COc1ccc(SCC(=O)c2cc(C)c(OC(=S)N(C)C)c(C)c2)cc1	.	i	.	.
Cc1ccc(OC(=O)c2sc3ncn(C)c(=O)c3c2C)cc1	3.69	i	.	.
O=C(CCC1CCCC1)Nc1cccc(Cc2ccncc2)c1	6.32*	i	i	i	CHO-K1 Tl ctr=93.5*;KCNQ1 pot spec=-5.9;KCNQ2 pot conf=-9.5;Kir2-1 sel=-29.9
O=C(NC(=S)N1CCN(c2ccc(Cl)cc2[N+](=O)[O-])CC1)c1cccs1	5.54*	i	i	151.0%*	CHO-K1 Tl ctr=52.8*;KCNQ1 pot spec=23.6*;KCNQ2 pot conf=8.6*;Kir2-1 sel=-32.1;KCNQ2 W236L pot=i
O=C(COC(=O)C1CSC2(c3ccc(F)cc3)CCC(=O)N12)NC(=O)NC1CCCC1 (centres undefined)	1.83	i	.	.
Cc1ccc(C)c(CN2CCC(CNC(=O)Nc3ccc(C)c(C)c3)CC2)c1	7.57*	i	i	i	CHO-K1 Tl ctr=60.1*;KCNQ1 pot spec=-11.4;KCNQ2 pot conf=10.0*;Kir2-1 sel=-30.6;KCNQ2 W236L pot=i
Cc1cccc(NC(=O)CSCC(=O)Nc2ccccc2C(=O)NC2CC2)c1	.	i	.	.
COc1cc(/C=N/NC(=O)c2cccc([N+](=O)[O-])c2)cc(OC)c1O	1.89	i	.	.
Cc1cc(C(=O)CN2C(=O)c3cccc(N)c3C2=O)c(C)n1Cc1cccs1	.	i	.	.
O=C(NCC1COCCO1)c1ccc2nc(Cc3cccc(Cl)c3)oc2c1 (centres undefined)	0.06	i	.	.
O=C(CC12CC3CC(CC(C3)C1)C2)Nc1c(F)cccc1F	9.96*	i	i	i	CHO-K1 Tl ctr=-6.5;KCNQ1 pot spec=-25.2;KCNQ2 pot conf=33.1*;Kir2-1 sel=-25.9;KCNQ2 W236L pot=i
COc1cc(CNCc2ccccn2)ccc1OCc1ccc(Cl)cc1	1.27	i	.	.
COc1ccc(C[C@H]2CN3C(=NC[C@@H]3C(C)C)N2C[C@H](C)NC(=O)c2ccc(C)c(Br)c2)cc1	.	i	55.0%*	i
COc1ccc(NC(=O)NCCN2CCN(c3cc(OC)ccc3OC)CC2)cc1	0.02	i	.	.
CN1CCN(CC#CCn2c3ccccc3c3ccccc32)CC1	.	i	31.5%*	i
N/C(=N\OC(=O)c1ccc2ccccc2c1)c1ccccc1Cl	.	i	.	.
Cc1cc(C)n(-c2nc3ccccc3nc2N2CCCC2)n1	.	i	.	.
O=C(NC1CCC(C(=O)O)CC1)OCc1ccccc1 (centres undefined)	0.05	i	.	.
CCOc1ccc(/C=C/C(=O)N(CC)CC(=O)Nc2ccc3c(c2)OCCO3)cc1OCC	0.83	i	.	.
Cc1ccc(C(=O)Nc2cccc(C(=O)N3CCOCC3)c2)cc1Cl	2.77	i	.	.
SMILES	KCNQ2 pot	KCNQ2 block	Kir21 confirm	HEK293 Tl flux	others
CC(C)N(CCCNC(=O)Cn1c(=O)c2cccn2c2ccc(F)cc21)Cc1ccccc1	0.02	i	.	.
COCCOC(=O)C1=C(C)NC(=O)NC1c1ccc(-c2cc(Cl)ccc2Cl)o1 (centres undefined)	.	i	.	.
O=C1COc2ccc(C(=O)COC(=O)c3cc(S(=O)(=O)N4CCOCC4)ccc3F)cc2N1	0.76	i	.	.
C/C(=C/CCC(C)[C@H]1CC[C@@]2(C)C3=C(CC[C@]12C)[C@@]1(C)CCC(=O)C(C)(C)[C@@H]1CC3)C(=O)O (some centres undefined)	21.4*	i	i	i	CHO-K1 Tl ctr=1.4*;KCNQ1 pot spec=-11.0;KCNQ2 pot conf=-26.1;Kir2-1 sel=-33.0
CCOc1cc(OCC)cc(C(=O)NCc2ccco2)c1	1.62	i	.	.
c1ccc(-c2nc(N3CCNCC3)nc3ccccc23)cc1	.	i	50.5%*	i
c1ccc(CN2CCN(CCOCCOc3cccc4ccccc34)CC2)cc1	.	i	19.0%*	i
N/C(=N\OC(=O)CC1CCCCC1)c1ccc(Br)cc1	.	i	.	.
COc1ccc(NS(=O)(=O)c2ccc(NS(=O)(=O)c3cccs3)cc2)cc1	0.3	i	.	.
